Laboratory results reported in PubChem BioAssay AID1259421 (Broad Institute, 2018).
“And” between values parts separate entries of the source, which are not always exact repeats. Equal values may be shown once. Among all 6,400 compounds or so, about 610 (9.5%) were called active. Rule as the data show it: active = activity change below about -70%; inconclusive = no clear call, values can overlap the other calls; inactive = above that. The sample as a whole holds a higher share of actives than the screen did. More than one record can exist for a structure, and the calls need not agree. Where a SMILES comes first, the peptide text is derived from it. The star is where a group is joined. PhAc = O=C(Cc1ccccc1)*

Assay: Toxoplasma gondii ME49Luc growth in HeLa cells, luciferase, no IFN-y, primary screen (AID 1259421)
Settings: T. gondii ME49Luc in HeLa, 72 h, stronger effect = lower value, concentration not given here
With O=C(Nc1ccccc1)NC1CC(C(=O)O)Nc2cc(Cl)cc(Cl)c21 (stereo not given) the activity change, negative = inhibition was 13% (inactive).
With O=C1Nc2cc(Cl)ccc2Oc2ccccc21 the activity change, negative = inhibition was 13.7% (inactive).
With O=C1Cc2c([nH]c3ccc(Br)cc23)-c2ncccc2N1 the activity change, negative = inhibition was 206% (inactive).
For CC(=O)NC[C@H]1CN(c2ccc(-c3ccc(CNCc4cn[nH]n4)cc3)c(F)c2)C(=O)O1, the activity change, negative = inhibition was -34.7% (inactive).
With c1cncc(CN2CCC(n3ncc4c(N5CCOCC5)nc(-c5ccc6[nH]ccc6c5)nc43)CC2)c1 the activity change, negative = inhibition was -77.6% (active).
For C#C[C@]1(O)CC[C@H]2[C@@H]3CCc4cc(OC)ccc4[C@H]3CC[C@@]21C, the activity change, negative = inhibition was 9.24% (inactive).
With CC(=O)O[C@]1(C(C)=O)CCC2C3C=C(Cl)C4=CC(=O)[C@@H]5C[C@@H]5[C@]4(C)C3CC[C@@]21C (stereo not given in full) the activity change, negative = inhibition was 11.3% (inactive).
For CCCCCCCCCCCC[C@H](C(=O)O)[C@@H](C)C(=O)O, the activity change, negative = inhibition was 2.19% (inactive).
With N[C@@H](CSS(=O)(=O)O)C(=O)O the activity change, negative = inhibition was 14.6% (inactive).
For O=c1[nH]c(=O)n([C@H]2C[C@H](O)[C@@H](CO)O2)cc1C(F)(F)F, the activity change, negative = inhibition was -19.7% (inactive) and 1.85% (inactive).
With CC(=O)O[C@H]1C[C@@H](OC(C)=O)C(C)(C)C2C[C@@H](O)[C@]3(C)C(CC[C@@]4(C)[C@H](c5ccoc5)OC(=O)[C@H]5O[C@]543)[C@]21C (stereo not given in full) the activity change, negative = inhibition was 5.63% (inactive).
In the case of N#C/C(=C\c1ccc(O)c(O)c1)C(=O)NC1CCC(CC2CCC(NC(=O)/C(C#N)=C/c3ccc(O)c(O)c3)CC2)CC1 (stereo not given), the activity change, negative = inhibition is reported as -83.2% (active).
With O=c1cc[nH]c(=O)[nH]1 the activity change, negative = inhibition was 14.2% (inactive).
In the case of C[C@@H]1O[C@@H](OC[C@H]2OC(Oc3c(-c4ccc(OCCO)c(OCCO)c4)oc4cc(OCCO)cc(O)c4c3=O)[C@H](O)[C@@H](O)[C@@H]2O)[C@H](O)[C@H](O)[C@H]1O (stereo not given in full), the activity change, negative = inhibition is reported as 0.547% (inactive).
For Cc1cc(OCCCS(C)(=O)=O)cc(C)c1-c1cccc(COc2ccc3c(c2)OC[C@H]3CC(=O)O)c1, the activity change, negative = inhibition was 15.8% (inactive).
With COc1ccc(CN2C(=O)C(=O)c3cc(OC(F)(F)F)ccc32)cc1 the activity change, negative = inhibition was -31.8% (inactive).
In the case of OCCN1CCN(CC/C=C2/c3ccccc3Sc3ccc(Cl)cc32)CC1, the activity change, negative = inhibition is reported as -82.3% (active).
For CC(/C=C/C(=O)NO)=C\[C@@H](C)C(=O)c1ccc(N(C)C)cc1, the activity change, negative = inhibition was -69.6% (inactive).
For CCCCCCCCCCCCCCCCCCCCCCCCC(=O)O, the activity change, negative = inhibition was 11.5% (inactive).
In the case of CCCCCOC(=O)Nc1nc(=O)n([C@@H]2O[C@H](C)[C@@H](O)[C@H]2O)cc1F, the activity change, negative = inhibition is reported as -63.1% (inactive) and -62.7% (inactive).
With CC(C)c1ccc2c(c1)C(N1CCN(CCO)CC1)Cc1ccc(F)cc1S2 (stereo not given) the activity change, negative = inhibition was -37.4% (inactive).
For COc1cc2nccc(Oc3ccc(NC(=O)Nc4ccc(F)cc4F)c(F)c3)c2cc1OC, the activity change, negative = inhibition was -38.1% (inactive).
With c1ccc(COCCCc2cnc[nH]2)cc1 the activity change, negative = inhibition was -41.7% (inactive) and 17.9% (inactive).
With N#C/C(=C\c1ccc(O)c(O)c1)C(=O)OCCc1cccs1 the activity change, negative = inhibition was 2.66% (inactive).
In the case of C[C@H](CCC(=O)NCC(=O)O)[C@H]1CCC2C3C(C[C@H](O)[C@@]21C)[C@@]1(C)CC[C@@H](O)CC1C[C@H]3O (stereo not given in full), the activity change, negative = inhibition is reported as 3.03% (inactive).
For O=C(Nc1cccc(Cl)c1)Nc1ncc(CCNc2ncnc3ccsc23)s1, the activity change, negative = inhibition was -92.1% (active).
In the case of C=C1C(=O)O[C@@H]2[C@H]3C(C)=CC[C@@]34O[C@@]4(C)CC[C@@H]12, the activity change, negative = inhibition is reported as 18.9% (inactive).
In the case of CCCC(=O)N1CCCN(c2nc(N)c3cc(OC)c(OC)cc3n2)CC1, the activity change, negative = inhibition is reported as 13% (inactive).
With COc1cc(NS(C)(=O)=O)ccc1Cc1c2ccccc2nc2ccccc12 the activity change, negative = inhibition was -78.8% (active).
With COC(=O)C[C@H]1C(C)(C)C2(O)OC34CC2C(=O)[C@]1(C)C3CC[C@]1(C)C4=CC(=O)O[C@H]1c1ccoc1 (stereo not given in full) the activity change, negative = inhibition was -5.47% (inactive).
For O=C(O)C[C@H](O)C[C@H](O)/C=C/c1c(C2CC2)nc2ccccc2c1-c1ccc(F)cc1, the activity change, negative = inhibition was -31.6% (inactive) and 2.61% (inactive).
In the case of CSC1SCC2C(=O)N(C)C(C(C)C)C(=O)OCC(NC(=O)c3cnc4ccccc4n3)C(=O)NC(C)C(=O)N(C)C1C(=O)N(C)C(C(C)C)C(=O)OCC(NC(=O)c1cnc3ccccc3n1)C(=O)NC(C)C(=O)N2C (stereo not given), the activity change, negative = inhibition is reported as -84.4% (active).
For CNCCCCOc1ccccc1Cc1ccccc1, the activity change, negative = inhibition was 17.6% (inactive) and 22% (inactive).
For Clc1ccc(C(Cn2ccnc2)OCc2c(Cl)cccc2Cl)c(Cl)c1 (stereo not given), the activity change, negative = inhibition was -52.5% (inactive).
With C[C@H]1O[C@@H](n2cc(F)c(=O)[nH]c2=O)[C@H](O)[C@@H]1O the activity change, negative = inhibition was -95% (active).
For COc1cc([C@@H]2c3cc4c(cc3C(OC3OC5COC(C)OC5C(O)C3O)C3OCC(=O)[C@@H]32)OCO4)cc(OC)c1O (stereo not given in full), the activity change, negative = inhibition was -24.1% (inactive).
With Nc1ncnc2c1ncn2[C@@H]1O[C@H](COP(=O)(O)OP(=O)(O)OP(=O)(O)OP(=O)(O)OC[C@H]2O[C@@H](n3cnc4c(N)ncnc43)C(O)C2O)C(O)C1O (stereo not given in full) the activity change, negative = inhibition was -3.47% (inactive).
With O=C(O)CCC/C=C/CC1COC(C(F)(F)F)OC1c1ccccc1O (stereo not given) the activity change, negative = inhibition was 0.246% (inactive).
In the case of N[C@@H](CCC(=O)N[C@@H](CS[NH2+][O-])C(=O)NCC(=O)O)C(=O)O, the activity change, negative = inhibition is reported as 15.6% (inactive).
With COc1cccc2cc(-c3nc(C4CCC(C(=O)O)CC4)n4ncnc(N)c34)[nH]c12 (stereo not given) the activity change, negative = inhibition was -19.8% (inactive).
With O=C(N/N=C/c1ccccc1O)c1ccccc1O the activity change, negative = inhibition was -88% (active) and -86.5% (active).
For CC1CCCC(C)N1 (stereo not given), the activity change, negative = inhibition was 19.7% (inactive).
With Cc1cc(O)c(C=O)c2c1C(=O)Oc1c(C)c(O)c3c(c1O2)C(O)OC3=O (stereo not given) the activity change, negative = inhibition was -75.6% (active).
In the case of COc1ccccc1N1CCN(CC2CN3C(=O)N(C)c4ccccc4C3=N2)CC1 (stereo not given), the activity change, negative = inhibition is reported as 1.95% (inactive).
With COc1ccc(C(=O)c2ccc(O)cc2)c(O)c1O the activity change, negative = inhibition was -0.363% (inactive).
For CC1(C)C(=O)NC2=C1C(=O)C(=O)c1ccccc12, the activity change, negative = inhibition was -90% (active).
For CC(O)COC[C@H]1O[C@@H]2O[C@H]3[C@H](O)[C@@H](O)[C@@H](O[C@H]4[C@H](O)[C@@H](O)[C@@H](O[C@H]5[C@H](O)[C@@H](O)[C@@H](O[C@H]6[C@H](O)[C@@H](O)[C@@H](O[C@H]7[C@H](O)[C@@H](O)[C@@H](O[C@H]8[C@H](O)[C@@H](O)[C@@H](O[C@H]1[C@H](O)[C@H]2O)O[C@@H]8COCC(C)O)O[C@@H]7COCC(C)O)O[C@@H]6COCC(C)O)O[C@@H]5COCC(C)O)O[C@@H]4COCC(C)O)O[C@@H]3COCC(C)O (stereo not given in full), the activity change, negative = inhibition was 10.2% (inactive).
With Nc1cc(-c2ccncc2)c[nH]c1=O the activity change, negative = inhibition was 3.96% (inactive) and 3.4% (inactive).
With C=C[C@@H]1C[C@]1(NC(=O)[C@@H]1C[C@@H]2CN1C(=O)[C@H](C(C)(C)C)NC(=O)O[C@@H]1C[C@H]1CCCCCc1nc3ccc(OC)cc3nc1O2)C(=O)NS(=O)(=O)C1CC1 the activity change, negative = inhibition was 0.122% (inactive).
With CN1CCN(C2=Nc3cc(F)ccc3Cc3ccccc32)CC1 the activity change, negative = inhibition was -3.95% (inactive).
In the case of c1ccc2sc(SN3CCOCC3)nc2c1, the activity change, negative = inhibition is reported as 17.7% (inactive).
In the case of CN(C)C1C(=O)C(C(N)=O)C(=O)C2(O)C(=O)C3C(=O)c4c(O)ccc(Cl)c4C(O)C3CC12 (stereo not given), the activity change, negative = inhibition is reported as 321% (inactive).
With COc1cc(-c2coc3cc(OCc4ccccc4)c(OC)c(O)c3c2=O)cc(OCc2ccccc2)c1OC the activity change, negative = inhibition was -39.8% (inactive).
With CCCCCCCCCCCCCCCC(=O)OC[C@H](COP(=O)(O)OCC[N+](C)(C)C)OC(=O)CCCCCCCCCCCCCCC the activity change, negative = inhibition was -5.4% (inactive).
With CCCC(C)NC(=O)c1ccc(Cl)c(Cl)c1 (stereo not given) the activity change, negative = inhibition was 6.33% (inactive).
For COC(=O)C1=C(C)NC(C)=C(C(=O)OCCN2CCN(C(c3ccccc3)c3ccccc3)CC2)C1c1cccc([N+](=O)[O-])c1 (stereo not given), the activity change, negative = inhibition was -60.9% (inactive) and -77.5% (active).
In the case of Cc1cc(Nc2ccc(NC(=O)c3ccc(Nc4ccnc5ccccc45)cc3)cc2)nc(N)n1, the activity change, negative = inhibition is reported as -89.9% (active).
For O=[Si]=O, the activity change, negative = inhibition was 10.7% (inactive).
With O=C(O)c1c(Sc2ccccc2)c2cc(Cl)ccc2n1Cc1ccc(Cl)cc1 the activity change, negative = inhibition was -5.44% (inactive) and 8.39% (inactive).
For CCOC(=O)CNC(=O)[C@@H]1CCCN1C(=O)Cc1ccccc1 (PhAc-Pro-Gly-OEt), the activity change, negative = inhibition was 13.8% (inactive).
In the case of CCCC(=O)O[C@@]1(C(=O)COC(C)=O)CC[C@H]2[C@@H]3C[C@H](F)C4=CC(=O)C=C[C@]4(C)[C@]3(F)[C@H](O)C[C@@]21C, the activity change, negative = inhibition is reported as 6.24% (inactive).
For CCCC[C@@H](CC)COC(=O)C(C#N)=C(c1ccccc1)c1ccccc1, the activity change, negative = inhibition was -53.6% (inactive).
For Fc1ccc(C2CCNCC2COc2ccc3c(c2)OCO3)cc1 (stereo not given), the activity change, negative = inhibition was 28.3% (inactive).
For CCOC(=O)[C@@H](N)CCC(=O)N[C@@H](CSCc1ccccc1)C(=O)N[C@@H](C(=O)OCC)c1ccccc1, the activity change, negative = inhibition was -2.09% (inactive).
With CC1(C)O[C@H]2CC(=O)OC[C@]23[C@H]2CC[C@@]4(C)[C@H](c5ccoc5)OC(=O)[C@H]5O[C@]54[C@]2(C)C(=O)C[C@@H]13 the activity change, negative = inhibition was 7.46% (inactive).
With CCCOc1ccc(S(=O)(=O)N2CCN(CCO)CC2)cc1-c1nc2c(CCC)cn(CC)c2c(=O)[nH]1 the activity change, negative = inhibition was 0.0881% (inactive).
With COc1ccc(-c2cc(=O)c3c(O)c(OC)c(OC)c(OC)c3o2)cc1OC the activity change, negative = inhibition was -10.2% (inactive).
With N=C(CC(O)COc1ccccc1-c1ccccc1)N1CCCCC1 (stereo not given) the activity change, negative = inhibition was 10.7% (inactive).
With OC1(c2ccc(Cl)c(C(F)(F)F)c2)CCN(CCCC(c2ccc(F)cc2)c2ccc(F)cc2)CC1 the activity change, negative = inhibition was -65.8% (inactive) and -91.8% (active).
With O=C(O)c1ccccc1O the activity change, negative = inhibition was 10.4% (inactive) and 3.39% (inactive).
In the case of CC(=O)SCCC(=O)N1C(C)CCCC1C(=O)O (stereo not given), the activity change, negative = inhibition is reported as 20.2% (inactive).
For COc1ccccc1Oc1c(NS(=O)(=O)c2ccc(C)cn2)nc(-c2ccncc2)nc1OC, the activity change, negative = inhibition was 7.32% (inactive).
With NC(=O)N1C(=O)C(C(=O)c2cccs2)c2cc(Cl)ccc21 (stereo not given) the activity change, negative = inhibition was 8.36% (inactive) and 15.7% (inactive).
For COc1cc(OC)c(-c2c(OC)cc(OC)cc2OC)c(OC)c1, the activity change, negative = inhibition was -0.897% (inactive).
With O=C(NC1CCN(Cc2ccccc2)CC1)c1ccc(I)cc1 the activity change, negative = inhibition was 21.8% (inactive) and 21.3% (inactive).
In the case of CCc1cc(-c2n[nH]c(C)c2-c2ccc3c(c2)OCCO3)c(O)cc1O, the activity change, negative = inhibition is reported as -16.3% (inactive).
In the case of CN(C)/N=N/c1nc[nH]c1C(N)=O, the activity change, negative = inhibition is reported as -84.8% (active) and -88.3% (active) and -94.9% (active).
For CN(C)CC[C@H](CSc1ccccc1)Nc1ccc(S(=O)(=O)NC(=O)c2ccc(N3CCN(Cc4ccccc4-c4ccc(Cl)cc4)CC3)cc2)cc1[N+](=O)[O-], the activity change, negative = inhibition was -28.3% (inactive).
In the case of O=c1cc(N2CCOCC2)oc2c(-c3ccccc3)cccc12, the activity change, negative = inhibition is reported as 13.4% (inactive).
For Cc1ccc(S(=O)(=O)c2ccc([N+](=O)[O-])o2)cc1, the activity change, negative = inhibition was 10.8% (inactive).
